# The panel holds about 79,000 compounds, 15% with a hit somewhere; the sample as a whole holds those more often. Unmarked numbers belong to inactive results. The source made the active and inactive calls. Rule as the data show it: active = growth inhibition above about 70%; inactive = the rest.
# Key:
# [1] = NCI Yeast Anticancer Drug Screen. Data for the rad52 strain (AID 147);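 also: 0% = growth of vehicle-treated control cultures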; settings: S. cerevisiae rad52 mutant growth inhibition, hits give high values
# Procedure, shortened: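 Compounds are applied to a genetically defined yeast strain lacking normal DNA damage repair, and inhibition of growth is expressed relative to cultures given vehicle only.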
# [2] = NCI Yeast Anticancer Drug Screen. Data for the wt1 strain (AID 149);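 also: 0% = growth of vehicle-treated wt1 cultures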; settings: S. cerevisiae wt1 strain (SPY 50644) growth inhibition, hits give high values
# Procedure, shortened: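 Vehicle-normalised growth inhibition; strain wt1; compound exposure.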
# [3] = NCI Yeast Anticancer Drug Screen. Data for the rad50EPP+ strain (AID 151);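 also: 0% = growth of vehicle-treated control cultures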; settings: S. cerevisiae rad50 mutant strain, hits give high values
# Procedure, shortened: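 Compounds were applied to the rad50EPP+ yeast strain, which bears a defined DNA repair alteration, and growth inhibition was determined relative to vehicle-treated cultures.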
# [4] = NCI Yeast Anticancer Drug Screen. Data for the mgt1 strain (AID 153); settings: S. cerevisiae mgt1 mutant growth inhibition, hits give high values
# Procedure, shortened: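 Strain: mgt1 yeast, one of a set carrying defined DNA damage repair or cell cycle control alterations. Compound-treated growth compared with vehicle.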
# [5] = NCI Yeast Anticancer Drug Screen. Data for the rad50 strain (AID 155);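 also: 0% = growth of vehicle-only cultures of the same strain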; settings: S. cerevisiae rad50 strain growth inhibition, hits give high values
# Procedure, shortened: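 A DNA repair-deficient yeast mutant serves as the test organism; compound-induced growth inhibition is calculated against vehicle-treated cells.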
# [6] = NCI Yeast Anticancer Drug Screen. Data for the mec2-1 strain (AID 157); settings: S. cerevisiae mec2-1 strain, hits give high values
# Procedure, shortened: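 Strain: mec2-1 (DNA repair/cell cycle alteration). Compound exposure, then growth measured; inhibition expressed relative to vehicle.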
# [7] = NCI Yeast Anticancer Drug Screen. Data for the rad14 strain (AID 159);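 also: 0% = growth of vehicle-treated control cultures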; settings: S. cerevisiae rad14 strain growth inhibition, hits give high values
# Procedure, shortened: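 Vehicle-treated cultures served as the baseline for growth inhibition of a DNA repair-mutant yeast strain exposed to each compound.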
# [8] = NCI Yeast Anticancer Drug Screen. Data for the sgs1 mgt1 strain (AID 161);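 also: 0% = growth of cultures given vehicle only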; settings: S. cerevisiae sgs1 mgt1 strain, hits give high values
# Procedure, shortened: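 Test agents were incubated with a DNA-repair-mutant yeast strain. Growth was then read and compared against vehicle-treated controls.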
# [9] = NCI Yeast Anticancer Drug Screen. Data for the CLN2oe strain (AID 163);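 also: 0% = growth of vehicle-only control cultures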; settings: S. cerevisiae CLN2oe strain, hits give high values
# Procedure, shortened: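 Growth of a genetically modified yeast strain is measured after compound exposure and compared with cultures given vehicle alone.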
# [10] = NCI Yeast Anticancer Drug Screen. Data for the cln2 rad14 strain (AID 165);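 also: 0% = growth equal to vehicle treated cultures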; settings: S. cerevisiae cln2 rad14 strain, hits give high values
# Procedure, shortened: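 Compounds are applied to the cln2 rad14 yeast strain, and growth is then compared with that of vehicle-treated cultures to give inhibition.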
# [11] = NCI Yeast Anticancer Drug Screen. Data for the bub3 strain (AID 167); settings: S. cerevisiae bub3 mutant strain, hits give high values
# Procedure, shortened: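 Inhibition values come from growth of compound-treated mutant yeast normalised to vehicle-treated controls.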
# [12] = NCI Yeast Anticancer Drug Screen. Data for the wt2 strain (AID 169);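 also: 0% = growth of vehicle-treated yeast cultures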; settings: S. cerevisiae wt2 strain growth inhibition, hits give high values
# Procedure, shortened: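 This strain belongs to a panel of yeast strains with defined genetic alterations in DNA damage repair or cell cycle control. Compounds are applied, and growth inhibition is measured against vehicle-treated cultures.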
# [13] = NCI Yeast Anticancer Drug Screen. Data for the mlh1 strain (AID 171);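 also: 0% = growth of vehicle-treated control cultures of the same strain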; settings: S. cerevisiae mlh1 strain growth inhibition, hits give high values
# Procedure, shortened: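 Growth of the mutant yeast strain after compound exposure, expressed as inhibition relative to vehicle-only controls.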
# [14] = NCI Yeast Anticancer Drug Screen. Data for the sgs1 strain (AID 173);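 also: 0% = growth of vehicle-only control cultures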; settings: S. cerevisiae sgs1 mutant, hits give high values
# Procedure, shortened: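 Growth of a yeast strain bearing a defined genetic alteration is measured after compound treatment. Inhibition is expressed relative to vehicle-only controls.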
# [15] = NCI Yeast Anticancer Drug Screen. Data for the mlh1 rad18 strain (AID 175); settings: S. cerevisiae mlh1 rad18 strain growth inhibition, hits give high values
# Procedure, shortened: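 Read-out is yeast growth inhibition, calculated against vehicle-only controls. The compound was applied to a strain engineered with DNA damage repair alterations.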
# [16] = NCI Yeast Anticancer Drug Screen. Data for the rad18 strain (AID 177); settings: S. cerevisiae rad18 mutant growth inhibition, hits give high values
# Procedure, shortened: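 Growth of the mutant yeast strain after compound exposure, normalised to vehicle-only cultures.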
# [17] = at 5.0 µM (retest, dose inferred, filed as 0.5)
# [18] = at 50.0 µM (retest, dose inferred, filed as 5.0)
smiles,measurement,setting,value
O=C(O)/C=C\C(=O)Nc1ccc2c(c1)Cc1cc(Cl)ccc1-2,growth inhibition,[1]; at 1.2 µM,-3%
same,growth inhibition,[1]; at 3.7 µM,-3%
same,growth inhibition,[1]; at 11.0 µM,-3%
same,growth inhibition,[1]; at 33.0 µM,2%
same,growth inhibition,[1]; at 100.0 µM,19%
same,growth inhibition,[2]; at 1.2 µM,-3%
same,growth inhibition,[2]; at 3.7 µM,-3%
same,growth inhibition,[2]; at 11.0 µM,-6%
same,growth inhibition,[2]; at 33.0 µM,-5%
same,growth inhibition,[2]; at 100.0 µM,0%
same,growth inhibition,[3]; at 1.2 µM,-3%
same,growth inhibition,[3]; at 3.7 µM,8%
same,growth inhibition,[3]; at 11.0 µM,14%
same,growth inhibition,[3]; at 33.0 µM,28%
same,growth inhibition,[3]; at 100.0 µM,81% (active)
same,growth inhibition,[4]; at 1.2 µM,-3%
same,growth inhibition,[4]; at 3.7 µM,-5%
same,growth inhibition,[4]; at 11.0 µM,-1%
same,growth inhibition,[4]; at 33.0 µM,-4%
same,growth inhibition,[4]; at 100.0 µM,22%
same,growth inhibition,[5]; at 1.2 µM,-3%
same,growth inhibition,[5]; at 3.7 µM,-4%
same,growth inhibition,[5]; [17],12%
same,growth inhibition,[5]; at 11.0 µM,-2%
same,growth inhibition,[5]; at 33.0 µM,1%
same,growth inhibition,[5]; [18],7%
same,growth inhibition,[5]; at 50.0 µM,-6.3%
same,growth inhibition,[5]; at 100.0 µM,19%
same,growth inhibition,[6]; at 1.2 µM,-4%
same,growth inhibition,[6]; at 3.7 µM,-1%
same,growth inhibition,[6]; [17],-1%
same,growth inhibition,[6]; at 11.0 µM,-2%
same,growth inhibition,[6]; at 33.0 µM,1%
same,growth inhibition,[6]; [18],-4%
same,growth inhibition,[6]; at 50.0 µM,1.65%
same,growth inhibition,[6]; at 100.0 µM,10%
same,growth inhibition,[7]; at 1.2 µM,-3%
same,growth inhibition,[7]; at 3.7 µM,-4%
same,growth inhibition,[7]; at 11.0 µM,-3%
same,growth inhibition,[7]; at 33.0 µM,4%
same,growth inhibition,[7]; at 100.0 µM,29%
same,growth inhibition,[8]; [17],-1%
same,growth inhibition,[8]; [18],33%
same,growth inhibition,[8]; at 50.0 µM,34.1%
same,growth inhibition,[9]; at 1.2 µM,-4%
same,growth inhibition,[9]; at 3.7 µM,-7%
same,growth inhibition,[9]; at 11.0 µM,-11%
same,growth inhibition,[9]; at 33.0 µM,-13%
same,growth inhibition,[9]; at 100.0 µM,-3%
same,growth inhibition,[10]; [17],-5%
same,growth inhibition,[10]; [18],15%
same,growth inhibition,[10]; at 50.0 µM,80.3% (active)
same,growth inhibition,[11]; at 1.2 µM,-4%
same,growth inhibition,[11]; at 3.7 µM,-5%
same,growth inhibition,[11]; [17],-4%
same,growth inhibition,[11]; at 11.0 µM,-7%
same,growth inhibition,[11]; at 33.0 µM,-7%
same,growth inhibition,[11]; [18],-7%
same,growth inhibition,[11]; at 50.0 µM,11.9%
same,growth inhibition,[11]; at 100.0 µM,-1%
same,growth inhibition,[12]; at 1.2 µM,-3%
same,growth inhibition,[12]; at 3.7 µM,-3%
same,growth inhibition,[12]; at 11.0 µM,-5%
same,growth inhibition,[12]; at 33.0 µM,-3%
same,growth inhibition,[12]; at 100.0 µM,11%
same,growth inhibition,[13]; at 1.2 µM,-2%
same,growth inhibition,[13]; at 3.7 µM,-1%
same,growth inhibition,[13]; at 11.0 µM,1%
same,growth inhibition,[13]; at 33.0 µM,4%
same,growth inhibition,[13]; at 100.0 µM,27%
same,growth inhibition,[14]; at 1.2 µM,-2%
same,growth inhibition,[14]; at 3.7 µM,0%
same,growth inhibition,[14]; at 11.0 µM,4%
same,growth inhibition,[14]; at 33.0 µM,10%
same,growth inhibition,[14]; at 100.0 µM,50%
same,growth inhibition,[15]; [17],2%
same,growth inhibition,[15]; [18],59%
same,growth inhibition,[15]; at 50.0 µM,54.1%
same,growth inhibition,[16]; at 1.2 µM,0%
same,growth inhibition,[16]; at 3.7 µM,5%
same,growth inhibition,[16]; at 11.0 µM,18%
same,growth inhibition,[16]; at 33.0 µM,34%
same,growth inhibition,[16]; at 100.0 µM,80% (active)
Cc1ccc([N+](=O)[O-])c2c(NCCC[N+](C)(C)[O-])c3ccccc3nc12,growth inhibition,[1]; at 1.2 µM,-8%
same,growth inhibition,[1]; at 3.7 µM,-4%
same,growth inhibition,[1]; at 11.0 µM,8%
same,growth inhibition,[1]; at 33.0 µM,47%
same,growth inhibition,[1]; at 100.0 µM,85% (active)
same,growth inhibition,[2]; at 1.2 µM,-5%
same,growth inhibition,[2]; at 3.7 µM,0%
same,growth inhibition,[2]; at 11.0 µM,2%
same,growth inhibition,[2]; at 33.0 µM,2%
same,growth inhibition,[2]; at 100.0 µM,2%
same,growth inhibition,[3]; at 1.2 µM,-9%
same,growth inhibition,[3]; at 3.7 µM,-10%
same,growth inhibition,[3]; at 11.0 µM,-6%
same,growth inhibition,[3]; at 33.0 µM,8%
same,growth inhibition,[3]; at 100.0 µM,54%
same,growth inhibition,[4]; at 1.2 µM,-2%
same,growth inhibition,[4]; at 3.7 µM,0%
same,growth inhibition,[4]; at 11.0 µM,-6%
same,growth inhibition,[4]; at 33.0 µM,5%
same,growth inhibition,[4]; at 100.0 µM,1%
same,growth inhibition,[5]; at 1.2 µM,4%
same,growth inhibition,[5]; at 3.7 µM,7%
same,growth inhibition,[5]; [17],-16%
same,growth inhibition,[5]; at 11.0 µM,3%
same,growth inhibition,[5]; at 33.0 µM,38%
same,growth inhibition,[5]; [18],44%
same,growth inhibition,[5]; at 50.0 µM,61.2%
same,growth inhibition,[5]; at 100.0 µM,81% (active)
same,growth inhibition,[6]; at 1.2 µM,-15%
same,growth inhibition,[6]; at 3.7 µM,-10%
same,growth inhibition,[6]; [17],11%
same,growth inhibition,[6]; at 11.0 µM,-14%
same,growth inhibition,[6]; at 33.0 µM,-1%
same,growth inhibition,[6]; [18],64%
same,growth inhibition,[6]; at 50.0 µM,1.6%
same,growth inhibition,[6]; at 100.0 µM,82% (active)
same,growth inhibition,[7]; at 1.2 µM,11%
same,growth inhibition,[7]; at 3.7 µM,15%
same,growth inhibition,[7]; at 11.0 µM,43%
same,growth inhibition,[7]; at 33.0 µM,91% (active)
same,growth inhibition,[7]; at 100.0 µM,96% (active)
same,growth inhibition,[8]; [17],6%
same,growth inhibition,[8]; [18],62%
same,growth inhibition,[8]; at 50.0 µM,56.8%
same,growth inhibition,[9]; at 1.2 µM,-16%
same,growth inhibition,[9]; at 3.7 µM,-9%
same,growth inhibition,[9]; at 11.0 µM,-17%
same,growth inhibition,[9]; at 33.0 µM,-21%
same,growth inhibition,[9]; at 100.0 µM,10%
same,growth inhibition,[10]; [17],18%
same,growth inhibition,[10]; [18],91% (active)
same,growth inhibition,[10]; at 50.0 µM,77.8% (active)
same,growth inhibition,[11]; at 1.2 µM,-11%
same,growth inhibition,[11]; at 3.7 µM,-4%
same,growth inhibition,[11]; [17],-22%
same,growth inhibition,[11]; at 11.0 µM,-20%
same,growth inhibition,[11]; at 33.0 µM,-13%
same,growth inhibition,[11]; [18],3%
same,growth inhibition,[11]; at 50.0 µM,-36%
same,growth inhibition,[11]; at 100.0 µM,-17%
same,growth inhibition,[12]; at 1.2 µM,0%
same,growth inhibition,[12]; at 3.7 µM,-4%
same,growth inhibition,[12]; at 11.0 µM,4%
same,growth inhibition,[12]; at 33.0 µM,8%
same,growth inhibition,[12]; at 100.0 µM,10%
same,growth inhibition,[13]; at 1.2 µM,26%
same,growth inhibition,[13]; at 3.7 µM,11%
same,growth inhibition,[13]; at 11.0 µM,10%
same,growth inhibition,[13]; at 33.0 µM,-12%
same,growth inhibition,[13]; at 100.0 µM,27%
same,growth inhibition,[14]; at 1.2 µM,-7%
same,growth inhibition,[14]; at 3.7 µM,6%
same,growth inhibition,[14]; at 11.0 µM,31%
same,growth inhibition,[14]; at 33.0 µM,66%
same,growth inhibition,[14]; at 100.0 µM,81% (active)
same,growth inhibition,[15]; [17],31%
same,growth inhibition,[15]; [18],82% (active)
same,growth inhibition,[15]; at 50.0 µM,45.1%
same,growth inhibition,[16]; at 1.2 µM,22%
same,growth inhibition,[16]; at 3.7 µM,76% (active)
same,growth inhibition,[16]; at 11.0 µM,90% (active)
same,growth inhibition,[16]; at 33.0 µM,94% (active)
same,growth inhibition,[16]; at 100.0 µM,94% (active)
